“And” between values parts separate entries of the source, which are not always exact repeats. Equal entries are not always repeated. The source made the active and inactive calls.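 The calls were made as follows, unless noted: active = z-score of at least 1.8 in each of two replicates, scored against plate mean and spread of sample wells; inactive = the rest.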

Assay [1] is described as follows: yeast 75Q aggregation reduction – 75Q-TubU reporter (AID 1593). To be noted: Yeast 75Q polyglutamine aggregation reporter.
Assay [2] in a line: blockers of cytochrome c efflux from mitochondria – biochemical, purified mitochondria (AID 1603).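 Also: mouse liver mitochondria challenged with calcium chloride; signal normalized to the plate average as 100%.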 To be noted: stronger effect = lower value.
Assay [3] in a line: polyglutamine aggregate formation blockers (AID 1604). To be noted: polyglutamine-induced protein aggregation inhibition assay; stronger effect = higher value; tested at 2.5 µM.
A short description of assay [4]: Wnt pathway potentiators raising nuclear beta-catenin – imaging, WNT3A-conditioned medium, mouse C2C12, NPC library, primary screen (AID 1117326; in the data active = nuclear beta-catenin stimulation mostly above about 4.2%, no sharp cut-off; inactive = mostly below about 10%). To be noted: stronger effect = higher value.
Assay [5] is described as follows: stimulators of insulin release from INS-1E, primary screen, cell-based, 5 mM glucose, NPC library (AID 1117329;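 active = compound raises insulin release from rat beta cells at 5 mM glucose, no numeric limit stated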). To be noted: rat INS-1E insulin secretion, at 10 µM, stronger effect = higher value.
Assay [6] can be described thus: growth inhibition of GSK3B-pretreated HCT116 cells – cell-based, CellTiter-Glo, 0.2 to 20 µM (AID 1117336;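 active = compounds lowering colon cancer cell viability after pretreatment blocking the GSK3B kinase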). To be noted: HCT116 viability after GSK3B inhibitor, at 20 µM, stronger effect = higher value. (Cellular ATP, detected with luciferase, serves as a proxy for viable cell number.)
Assay [7] is described as follows: inhibition of endothelial tube formation, primary screen, imaging, VEGF stimulated, CD31 staining, tube area, NPC library (AID 1117340;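 active = compound that reduces growth-factor-driven endothelial tube area in a mixed cell culture, no cutoff stated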). To be noted: VEGF-stimulated ADSC/ECFC co-culture, at 10 µM, stronger effect = higher value.
Assay [8] is described as follows: GLP1 release stimulators, primary, NCI-H716, NPC library (AID 1117341;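 active = compound raises GLP1 secretion from the human gut endocrine cells, with no numeric limit stated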). To be noted: NCI-H716 cells, at 10 µM, stronger effect = higher value.
The nature of assay [9]: HCT116 colon cancer cell growth inhibition, primary screen, CellTiter-Glo luminescence, NPC library (AID 1117342;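 active = compounds that lower survival of HCT116 colon cancer cells in the luminescence readout, no numeric limit stated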). To be noted: at 20 µM (top of the series).
A short description of assay [10]: reduced SW480 viability measured with CellTiter-Glo, NPC library, primary (AID 1117343;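 active = compounds that lower viability of the colon cancer cells in the luminescence readout, with no numeric limit stated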). To be noted: CellTiter-Glo luminescence; at 20 µM (top of the series).
Assay [11] in a line: NPC library primary testing for decreased DLD-1 cell viability via CellTiter-Glo (AID 1117346;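 active = compounds that lower survival of DLD-1 colon cancer cells in the luminescence readout, no cutoff given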). To be noted: DLD-1 viability, CellTiter-Glo luminescence; at 20 µM (top of the series).
Assay [12] has as its target 6-phosphogluconate dehydrogenase, decarboxylating (Homo sapiens) (UniProt P52209). The assay is described as follows: inhibition of human phosphogluconate dehydrogenase – biochemical, recombinant enzyme, NADPH absorbance, primary screen (AID 1159550;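 active = at least 20% inhibition of 6-phosphogluconate dehydrogenase activity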). To be noted: recombinant 6PGD, NADPH absorbance 341 nm; at 10 µM; stronger effect = higher value.
A short description of assay [13]: EMT-state selective cytotoxicity in co-culture – imaging, PC-3E GFP, TEM4-18 mCherry, primary screen (AID 1345086;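 active = compounds killing one labelled cell type while sparing the other, by normalised counts and ratio limits, not self-fluorescent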;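 as to all read-outs here: cells exposed to compound for 72 h before imaging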;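 as to red/green cell ratio (normalised): normalised mesenchymal count divided by normalised epithelial count so high means epithelial killing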). To be noted: PC-3E GFP / TEM4-18 mCherry co-culture, imaging cell counts, at 1 µM; for red/green cell ratio (normalised): actives lie on both sides.
Assay [14] deals with Aerobactin synthetase IucA (Klebsiella pneumoniae hvKP1). The assay is described as follows: IucA enzyme inhibition, primary screen, biochemical, Spectrum library (AID 1346200; call rule not given here;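 also: 100% = wells without compound and 0% = wells lacking enzyme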). To be noted: malachite green pyrophosphate, A620, at 8 µM, stronger effect = lower value.
Assay [15] can be described thus: viability loss with induced miR-34 in A549 – imaging, A549 dox-inducible miR-34, nuclei and caspase counts, primary screen (AID 1347080;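 active = compounds whose cell count with miR-34 switched on is under 0.7 times the count with it off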). To be noted: A549 miR-34 inducible, Hoechst nuclei count, 48 h.
The target in assay [16] is Mitogen-activated protein kinase 7 (Homo sapiens) (UniProt Q13164). Nature of the assay: Gal4-ERK5 driven luciferase induction – cell-based, HTS, primary screen (AID 1508626;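 active = luciferase signal above three times the same-plate solvent-only control wells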;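 also: luciferase driven by Gal4-ERK5 fusion binding five Gal4 sites before minimal TATA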). To be noted: HeLa Gal4-ERK5 transactivation, 18 h, at 5 µM, stronger effect = higher value.
The nature of assay [17]: galactose survival enhancers in mitochondrial complex I cybrids – cell-based, galactose medium, ATP luminescence, primary screen (AID 1645843).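 Also: positive z means more ATP and so rescue of galactose-driven cybrid death.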 To be noted: complex I mutant cybrid cells, 72 h, stronger effect = higher value.
Assay [18] can be described thus: MELAS cybrid and Rieske KO viability enhancers – cell-based, MELAS cybrids, Rieske KO mouse fibroblasts, CellTiter-Glo, primary screen (AID 1508586;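 active = mean z-score across replicates of 1.96 or higher in either the MELAS or the Rieske mutant cell line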;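 also: z relative to plate mean and SD of compound and empty wells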). To be noted: low glucose.
Assay [19] deals with NAD(+) hydrolase SARM1 (Homo sapiens) (UniProt Q6SZW1). The assay is described as follows: blocking NAD cleavage by SARM1 SAM-TIR – cell lysate, NAD-Glo luminescence (AID 1508614;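 active = compound whose remaining NAD level is above about 45 nM, limit read from the data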;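 also: higher remaining NAD means stronger inhibition of SARM1 NADase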). To be noted: SAM-TIR HEK293T lysate NADase, at 1 µM, stronger effect = higher value.
A short description of assay [20]: P. berghei load reduction in hepatocytes – cell-based, HepG2, luciferase luminescence, HepG2 viability, primary screen (AID 624349; in the data active = parasite load remaining mostly below about 12%, no sharp cut-off; inactive = mostly above about 10%;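 also: 100% = mean of DMSO negative control wells on the same plate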). To be noted: P. berghei liver stage in HepG2, luciferase luminescence, concentration not given here; parasite load remaining: stronger effect = lower value; viability: measured here: HepG2 viability without parasites.
Where [21] appears, read: measured here: epithelial PC-3E GFP cell survival.
Setting [22] is: measured here: mesenchymal TEM4-18 mCherry cell survival.
Where [23] appears, read: measured here: relative caspase fold change +Dox/-Dox.
Where [24] appears, read: measured here: total cells with miR-34 induction, stronger effect = lower value.
The mark [25] stands for this setting: measured here: total cells without miR-34 induction.
[26] abbreviates: MELAS cybrid survival, CellTiter-Glo 48 h, stronger effect = higher value.
The mark [27] stands for this setting: Rieske KO mouse fibroblast survival, CellTiter-Glo 72 h.

Chain of Mitogen-activated protein kinase 7 (Homo sapiens) (Q13164 whole entry, looked up, the tested form may be a part): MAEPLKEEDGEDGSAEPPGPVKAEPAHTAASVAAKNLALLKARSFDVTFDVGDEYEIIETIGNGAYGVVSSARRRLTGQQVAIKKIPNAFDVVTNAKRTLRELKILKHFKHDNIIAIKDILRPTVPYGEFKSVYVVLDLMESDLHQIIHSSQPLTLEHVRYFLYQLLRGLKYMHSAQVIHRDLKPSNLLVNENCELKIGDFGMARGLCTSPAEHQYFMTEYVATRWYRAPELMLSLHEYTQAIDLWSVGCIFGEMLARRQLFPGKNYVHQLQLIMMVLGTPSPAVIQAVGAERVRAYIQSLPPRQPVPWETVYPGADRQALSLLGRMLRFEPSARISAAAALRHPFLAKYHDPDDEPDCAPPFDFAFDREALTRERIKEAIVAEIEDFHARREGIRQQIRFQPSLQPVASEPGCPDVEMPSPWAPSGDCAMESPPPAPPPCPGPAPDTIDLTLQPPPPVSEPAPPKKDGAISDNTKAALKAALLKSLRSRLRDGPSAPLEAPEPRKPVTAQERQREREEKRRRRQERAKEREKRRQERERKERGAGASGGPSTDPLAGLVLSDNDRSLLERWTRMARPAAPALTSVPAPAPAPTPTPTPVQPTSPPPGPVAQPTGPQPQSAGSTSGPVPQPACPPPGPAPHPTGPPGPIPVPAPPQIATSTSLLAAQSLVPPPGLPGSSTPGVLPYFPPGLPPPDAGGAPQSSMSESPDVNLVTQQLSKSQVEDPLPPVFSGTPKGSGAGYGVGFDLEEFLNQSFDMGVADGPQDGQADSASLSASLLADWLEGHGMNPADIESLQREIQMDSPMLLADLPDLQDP
Chain of 6-phosphogluconate dehydrogenase, decarboxylating (Homo sapiens) (P52209 whole entry, looked up): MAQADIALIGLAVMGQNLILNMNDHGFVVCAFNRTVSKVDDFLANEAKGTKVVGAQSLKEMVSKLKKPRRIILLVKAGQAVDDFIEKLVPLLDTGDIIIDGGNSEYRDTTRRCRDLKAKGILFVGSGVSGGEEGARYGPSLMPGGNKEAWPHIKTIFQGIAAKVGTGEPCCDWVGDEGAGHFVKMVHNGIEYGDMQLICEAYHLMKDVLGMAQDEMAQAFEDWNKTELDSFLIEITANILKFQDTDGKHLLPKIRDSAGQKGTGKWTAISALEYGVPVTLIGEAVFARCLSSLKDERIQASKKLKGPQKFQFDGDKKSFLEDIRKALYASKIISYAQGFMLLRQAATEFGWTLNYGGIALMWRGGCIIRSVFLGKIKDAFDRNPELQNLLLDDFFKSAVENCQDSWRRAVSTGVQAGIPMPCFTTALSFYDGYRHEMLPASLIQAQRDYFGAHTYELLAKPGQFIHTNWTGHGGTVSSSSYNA
Chain of NAD(+) hydrolase SARM1 (Homo sapiens) (Q6SZW1 whole entry, looked up): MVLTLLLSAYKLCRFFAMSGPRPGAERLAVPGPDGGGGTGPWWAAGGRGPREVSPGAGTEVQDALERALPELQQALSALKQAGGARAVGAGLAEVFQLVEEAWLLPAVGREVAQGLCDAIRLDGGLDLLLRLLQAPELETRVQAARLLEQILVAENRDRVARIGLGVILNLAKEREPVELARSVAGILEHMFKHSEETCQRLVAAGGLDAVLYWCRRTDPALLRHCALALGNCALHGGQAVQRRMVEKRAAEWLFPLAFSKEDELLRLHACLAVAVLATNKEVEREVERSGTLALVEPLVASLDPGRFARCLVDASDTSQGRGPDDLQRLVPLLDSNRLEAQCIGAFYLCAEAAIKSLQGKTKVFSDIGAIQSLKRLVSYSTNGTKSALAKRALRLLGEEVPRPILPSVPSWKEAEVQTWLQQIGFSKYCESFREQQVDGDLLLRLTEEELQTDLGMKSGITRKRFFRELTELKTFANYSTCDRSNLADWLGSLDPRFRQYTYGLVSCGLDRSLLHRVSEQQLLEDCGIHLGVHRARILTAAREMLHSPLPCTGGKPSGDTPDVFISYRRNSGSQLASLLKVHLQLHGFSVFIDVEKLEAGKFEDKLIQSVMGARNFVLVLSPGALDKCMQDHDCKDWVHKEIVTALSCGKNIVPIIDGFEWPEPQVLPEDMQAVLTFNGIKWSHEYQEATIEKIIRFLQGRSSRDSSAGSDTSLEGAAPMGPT

Compound `C=C(C)[C@H]1Cc2c(ccc3c2O[C@@H]2COc4cc(OC)c(OC)cc4[C@@H]2C3=O)O1` came in with a score in assay [1] of 3.23. Also, in [2], the cytochrome c release ratio was 1.15. In addition, the inhibition of aggregation in [3] stood at 33.3%. Besides, the nuclear beta-catenin stimulation in [4] (at 10 µM) was 92.8% (active); in assay [4] (stimulation, at 2 µM) it was 43.8%. The insulin secretion stimulation in [5] was -0.1% (inactive). In addition, the viability decrease in [6] is 4.4% (inactive). For the same compound, the tube area decrease in assay [7] is 107% (active). In addition, the GLP1 secretion stimulation in assay [8] is 2.2% (inactive). In addition, in assay [9], the inhibition of viability was 60.6% (active). The values for the viability decrease (inhibition) in assay [10] and in assay [11] were 88.3% (active) and 83.4% (active), respectively. For the same compound, the inhibition in assay [12] is 10.4% (inactive). Moreover, in assay [13], the red/green cell ratio (normalised) is 1.19 (inactive). For the same compound, the values for the normalised cell number in assay [13] (setting [21]) and in assay [13] (setting [22]) were 0.27 and 0.32, respectively. Also, the activity remaining in [14] is 92.3% (inactive). The results for the fold change in [15] (stronger effect = lower value) and in assay [15] (setting [23]) were 1.11 (inactive) and 0.665, respectively. The cell count in assay [15] (setting [24]) stood at 1680; in [15] (setting [25]) it was 1510. Moreover, in assay [16], the luciferase signal is 52 AU (inactive). Also, the z-score in [17] was -1.29 (inactive).
Regarding `CC(Cc1ccc(O)cc1)NCC(O)c1cc(O)cc(O)c1` (stereo not given), the score in [1] worked out at 1.05. Besides, the cytochrome c release ratio in assay [2] came to 1.18. The compound also came in with an inhibition of aggregation in [3] of 70.4%. The nuclear beta-catenin stimulation in assay [4] (at 10 µM) was -1.3% (inactive); in assay [4] (stimulation, at 2 µM) it was -0.9%. In assay [5], the insulin secretion stimulation is 0.5% (inactive). In addition, the viability decrease in assay [6] is -4.2% (inactive). Moreover, the tube area decrease in assay [7] was 18.4% (inactive). Moreover, the GLP1 secretion stimulation in [8] was 1.7% (inactive). Besides, the inhibition of viability in assay [9] was -2.93% (inactive). In addition, the viability decrease (inhibition) in [10] is -0.4% (inactive); in [11], -21.3% (inactive). The inhibition in [12] was -6.23% (inactive). In addition, the red/green cell ratio (normalised) in assay [13] was 1.06 (inactive). Also, the normalised cell number was found to be 0.97 in assay [13] (setting [21]) and 1.03 in [13] (setting [22]). Besides, the activity remaining in assay [14] is 110% (inactive). The fold change in [15] (stronger effect = lower value) is 1 (inactive) and 0.892 (inactive) and 0.893 (inactive); in assay [15] (setting [23]), 0.955 and 0.849 and 2.71. The cell count in assay [15] (setting [24]) was 10100 and 8600 and 10800; in [15] (setting [25]) it was 10100 and 9640 and 12100. Further, the z-score in assay [18] (setting [26]) is 0.566 (inactive); in assay [18] (setting [27]) it was 0.235; in assay [17], -0.085 (inactive). Moreover, the remaining NAD in assay [19] is 10 nM (inactive). Besides, the luciferase signal in assay [16] is 48 AU (inactive).
In the case of `NCCc1ccc(O)cc1`, the score in [1] came to 1.21. The cytochrome c release ratio in assay [2] amounted to 0.71. In addition, in assay [3], the inhibition of aggregation was found to be 39.2%. Also, the nuclear beta-catenin stimulation is -0.5% (inactive) in assay [4] (at 10 µM) and 1.3% in assay [4] (stimulation, at 2 µM). In addition, the insulin secretion stimulation in assay [5] was 1.8% (inactive). The viability decrease in [6] is 4.6% (inactive). In [7], the tube area decrease was -10% (inactive). For the same compound, in assay [8], the GLP1 secretion stimulation was -1.8% (inactive). For the same compound, the inhibition of viability in assay [9] was 9.07% (inactive). Moreover, the viability decrease (inhibition) is 5.3% (inactive) in [10] and -2.9% (inactive) in assay [11]. In assay [12], the inhibition was -11.3% (inactive). The red/green cell ratio (normalised) in assay [13] was 0.8 (inactive). The normalised cell number in assay [13] (setting [21]) amounted to 1.04; in assay [13] (setting [22]), 0.83. Also, the activity remaining in assay [14] was 108% (inactive). Further, the fold change in assay [15] (stronger effect = lower value, cell number ratio, induced over uninduced) is 0.965 (inactive); in assay [15] (setting [23]) it was 1.32. Besides, the cell count in assay [15] (setting [24]) stood at 10000; in [15] (setting [25]) it was 10400. In addition, the luciferase signal in [16] is 52 AU (inactive). Further, the z-score in assay [17] was 0.68 (inactive).
For `CN1C(=O)CCS(=O)(=O)C1c1ccc(Cl)cc1` (stereo not given), in assay [1], the score is 0.89. Besides, the cytochrome c release ratio in [2] stood at 0.72. In assay [3], this compound gave an inhibition of aggregation of 72.7%. The parasite load remaining in [20] is 65% (inactive) and 73.4% (inactive). In assay [20], the viability was 112% and 75.6%. Also, the nuclear beta-catenin stimulation was 0.2% (inactive) in [4] (at 10 µM) and 3.4% in assay [4] (stimulation, at 2 µM). In addition, the insulin secretion stimulation in assay [5] is 0.4% (inactive). In assay [6], the viability decrease is -22.1% (inactive). Further, the tube area decrease in assay [7] was 3.9% (inactive). Besides, the GLP1 secretion stimulation in [8] is 3.4% (inactive). The inhibition of viability in [9] was -1.4% (inactive). Further, the viability decrease (inhibition) in assay [10] is 2.8% (inactive); in [11], -11.9% (inactive). Besides, in assay [12], the inhibition was -16% (inactive). The red/green cell ratio (normalised) in assay [13] was 1.12 (inactive). Further, the normalised cell number in assay [13] (setting [21]) worked out at 0.96; in assay [13] (setting [22]) it was 1.07. Besides, the activity remaining in assay [14] was 123% (inactive). Moreover, the z-score is -0.135 (inactive) and 0.131 (inactive) in assay [18] (setting [26]); 0.8 and -0.00931 in assay [18] (setting [27]); 0.35 (inactive) and 0.81 (inactive) in assay [17]. Further, the remaining NAD in assay [19] was 10 nM (inactive).

One may read the inhibition as the drop in the measured response relative to a control, in per cent. In general, viability refers to a read-out of living cells in per cent, often relative to untreated cells.

For the origin of these results see PubChem BioAssay.
